Test systems include HCT-15 colon; HT29 colon; SNB-75 CNS; SNB-19 CNS; U251 CNS; PC-3 prostate; SK-MEL-5 melanoma; UACC-62 melanoma; LOX IMVI melanoma; SK-MEL-28 melanoma; SK-MEL-2 melanoma; EKVX NSCLC; SN12C renal; UO-31 renal; TK-10 renal; CAKI-1 renal; A498 renal; CCRF-CEM leukemia; MOLT-4 leukemia; ACHN renal.
Common to all, as to assay: NCI-60 one-dose screen, 48 h (100 = growth as untreated, 0 = no growth, -100 = all killed)
Holding throughout (details): 10 µM unless noted

“And” between values parts separate entries of the source, which are not always exact repeats. Equal entries are not always repeated. About 83,000 compounds went through this panel and 20% of them were active in at least one assay; those are over-represented in the sample as a whole.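 Testing used 96-well plates and a 48-hour single-concentration exposure. Example: -40 means 40% of the starting cells died.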 A number with no mark means an inactive call. The source made the active and inactive calls. Rule for the calls: active = growth percent below 10; inactive = the rest.

The record followed here is PubChem BioAssay (NCI).

For `Cc1ccc(Cc2cnc(NC(=O)c3cc(C)oc3C)s2)cc1`, the growth was 39.1% in the assay with HCT-15 colon; 51.3% with HT29 colon; 76.6% in the assay on SNB-75 CNS; 84.2% in the assay with SNB-19 CNS; 66.9% with U251 CNS; 72.8% in the assay on PC-3 prostate. For the same compound, the growth was 93.6% with SK-MEL-5 melanoma; 47.6% with UACC-62 melanoma; 68.9% with LOX IMVI melanoma; 81.3% in the assay on SK-MEL-28 melanoma; 85.6% in the assay on SK-MEL-2 melanoma; 57.4% with EKVX NSCLC. Also, the growth is 86.9% with SN12C renal; 61.2% with UO-31 renal; 63.6% in the assay with TK-10 renal; 38.4% with CAKI-1 renal; 84.4% in the assay with A498 renal; 70.8% with CCRF-CEM leukemia. Further, the growth in the assay with MOLT-4 leukemia is 60.2%.
As to `COc1cc(CNC(=O)CCCC/C=C/C(C)C)ccc1O`, the growth in the assay with HCT-15 colon is 104% and 96.9%; in the assay on HT29 colon, 104%; in the assay with SNB-75 CNS, 93% and 100%; in the assay on SNB-19 CNS, 90.9% and 104%; in the assay with U251 CNS, 101% and 98%; in the assay with PC-3 prostate, 86.6% and 88.1%. The growth in the assay with SK-MEL-5 melanoma is 97.8% and 97.5%; in the assay on UACC-62 melanoma, 96.6% and 104%; in the assay on LOX IMVI melanoma it was 89% and 86.9%; in the assay with SK-MEL-28 melanoma it was 116% and 112%; in the assay with SK-MEL-2 melanoma, 93.3% and 108%; in the assay with EKVX NSCLC, 103% and 97.3%. The growth in the assay on SN12C renal is 92.4% and 91.9%; in the assay on UO-31 renal, 57.7% and 59%; in the assay on TK-10 renal, 200% and 103%; in the assay with CAKI-1 renal, 92.1% and 82.2%; in the assay on A498 renal it was 112% and 113%; in the assay on CCRF-CEM leukemia, 55.8% and 58.3%. The growth in the assay on MOLT-4 leukemia is 84.2% and 73.4%.
For the compound `NNCCc1ccccc1`, the growth in the assay on HCT-15 colon is 99.7% and 91.6%; with HT29 colon, 96.5% and 100%; in the assay on SNB-75 CNS it was 107% and 78.7%; in the assay with SNB-19 CNS, 98.5% and 102%; with U251 CNS, 104% and 93.7%; in the assay on PC-3 prostate, 92% and 94.6%. For the same compound, the growth was 90.7% and 93.7% with SK-MEL-5 melanoma; 89.9% with UACC-62 melanoma; 98.2% and 88% with LOX IMVI melanoma; 110% and 95.5% with SK-MEL-28 melanoma; 100% and 106% with SK-MEL-2 melanoma; 101% and 86.2% in the assay with EKVX NSCLC. For the same compound, the growth with SN12C renal is 96.2% and 93%; in the assay with UO-31 renal, 77.5%; in the assay with TK-10 renal, 118%; in the assay with ACHN renal it was 92% and 89.9%; in the assay with CAKI-1 renal, 99.7% and 88.3%; in the assay with A498 renal it was 105% and 88.4%. In addition, in the assay on MOLT-4 leukemia, the growth was 104% and 96.4%.
As to `COc1ccc(-c2csc(NC(=O)CN3CCN(CCO)CC3)n2)cc1NS(=O)(=O)c1cccc2c(N(C)C)cccc12`, the growth with HCT-15 colon was 39.6%; in the assay on HT29 colon, 20.1%; with SNB-75 CNS it was 78.2%; in the assay with SNB-19 CNS, 74.3%; with U251 CNS, 29.5%; with PC-3 prostate, 72.7%. For the same compound, the growth with SK-MEL-5 melanoma is 58.5%; in the assay on UACC-62 melanoma, 89%; in the assay on LOX IMVI melanoma, -57.9% (active); with SK-MEL-28 melanoma it was -2.57% (active); with SK-MEL-2 melanoma, 86.9%; in the assay on EKVX NSCLC, 80.9%. For the same compound, the growth in the assay on SN12C renal was 89.1%; in the assay on UO-31 renal, 61.4%; with TK-10 renal it was 109%; in the assay on ACHN renal, 87%; in the assay with CAKI-1 renal it was 75.6%; in the assay on A498 renal, 102%. Moreover, in the assay with MOLT-4 leukemia, the growth was 65.4%.
For `CC1(Cc2ccccc2)CC2=C(C(=O)O1)C(c1ccccc1)NC(=O)N2` (stereo not drawn), the growth in the assay with HCT-15 colon was 106%; in the assay on HT29 colon, 96.8%; in the assay on SNB-75 CNS, 79.3%; with SNB-19 CNS, 89.4%; in the assay on U251 CNS, 104%; in the assay on PC-3 prostate, 92%. Also, the growth is 95% with SK-MEL-5 melanoma; 91.5% with UACC-62 melanoma; 95.3% in the assay with LOX IMVI melanoma; 116% in the assay with SK-MEL-28 melanoma; 107% in the assay on SK-MEL-2 melanoma; 98.7% in the assay on EKVX NSCLC. Further, the growth in the assay on SN12C renal is 104%; in the assay on UO-31 renal it was 79.9%; with TK-10 renal, 108%; in the assay on ACHN renal it was 101%; in the assay with CAKI-1 renal it was 95%; in the assay on A498 renal, 117%. The growth in the assay on MOLT-4 leukemia was 46.5%.
As for `Cc1ccc(Nc2nc(-c3cc(O)c(C)c(C)c3O)cs2)cc1`, the growth in the assay on HCT-15 colon was 76.7%; in the assay on HT29 colon, 112%; in the assay with SNB-75 CNS, 102%; in the assay with SNB-19 CNS, 110%; in the assay with U251 CNS it was 97.2%; in the assay on PC-3 prostate, 71%. Besides, the growth with SK-MEL-5 melanoma was 97.6%; in the assay on UACC-62 melanoma, 92.7%; in the assay on LOX IMVI melanoma, 75.1%; in the assay on SK-MEL-28 melanoma, 115%; in the assay on SK-MEL-2 melanoma, 105%; with EKVX NSCLC, 97.4%. The growth is 97% with SN12C renal; 89.7% in the assay with UO-31 renal; 120% in the assay on TK-10 renal; 92.7% in the assay on CAKI-1 renal; 123% with A498 renal; 14.8% in the assay with CCRF-CEM leukemia. Moreover, the growth in the assay with MOLT-4 leukemia was 26.5%.
Consider `COc1cc(C=O)ccc1Oc1ccc([N+](=O)[O-])cc1[N+](=O)[O-]`, for which the growth in the assay on HCT-15 colon is 108%; in the assay on HT29 colon, 108%; in the assay on SNB-75 CNS, 93.1%; with SNB-19 CNS, 90.3%; with U251 CNS, 93.2%; in the assay on PC-3 prostate, 94.4%. Also, the growth was 98.6% in the assay on SK-MEL-5 melanoma; 82.3% with UACC-62 melanoma; 82% in the assay on LOX IMVI melanoma; 107% in the assay on SK-MEL-28 melanoma; 96.9% with SK-MEL-2 melanoma; 105% with EKVX NSCLC. The growth in the assay on SN12C renal is 99.8%; with UO-31 renal it was 83.3%; in the assay with TK-10 renal it was 106%; in the assay on ACHN renal, 106%; with CAKI-1 renal, 107%; with A498 renal it was 95.2%. In the assay with MOLT-4 leukemia, the growth was 100%.
